Experimental data: PubChem BioAssay AID1508600 (Functional Genomics Laboratory (NCATS/FGL), 2020)
Among all 53,000 sequences or so, about 3,700 (7%) were called active.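 The calls were made as follows: active = gene knockdowns whose robust z-score for IL-1 alpha signal is at least 2 or at most -2, so actives lie on both sides; inactive = the rest.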 Shown is part of a subset that was picked to be rich in actives.

Assay: Components of the Cytosolic LPS Sensing Pathway: Gene Identification via Genome-wide siRNA Screen;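 also: robust z of the log signal after scaling to non-targeting control siRNA wells of the plate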
Settings: RAW264.7 macrophages, IL-1a HTRF, actives lie on both sides, screened at 100 nM (by protocol), cells primed 5 h with Pam3CSK4 first
Outline: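 Cells (RAW264.7, 1×10^4 per well) were transfected with siRNA at 100 nM and cultured 48h at 37 degrees C. Pam3CSK4 was added for 5 hours; LipidA transfection followed for 24 hour. IL-1a was then measured by HTRF.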

| Sequence | z-score |
| --- | --- |
| GGCCAAGCUAUAAGAAAUGTT against Cntnap2 | 0.201 (inactive) |
| GGCUUCUGGACCUCAAACATT against Zfp92 | -2.14 (active) |
| GGAAAACAAGACUUCAAUCTT against Gypa | 0.369 (inactive) |
| CGGAGUAGCGAUUAUGGUGTT against Art5 | -0.535 (inactive) |
| GGACAUGAUGAUGAUGAUGTT against Gldn | -1.8 (inactive) |
| GCAAUGCGACGUGCUCUAUTT against Trim67 | 0.136 (inactive) |
| CCGAAUAUCGAGUUCCCAATT against Ceacam20 | -0.0196 (inactive) |
| GGGUGCAAACAAAAUGAUGTT against Pgm1 | -1.42 (inactive) |
| GGAAAAAGCUGUGAUACUUTT against Hspbap1 | -0.895 (inactive) |
| CCUAGUGAUUAAAGGGAUGTT against Prss43 | 1.19 (inactive) |
| GGAACACAAUGGGACGAGUTT against Ccl11 | -1.12 (inactive) |
| GGAGAAAGCUCGAAAAUGGTT against Prpf8 | -1.61 (inactive) |
| GCUCAUAAUUACAUCACCATT against H3c15 | -1.22 (inactive) |
| CCGUCGUGGGUGAUAUCAUTT against 2310022A10Rik | -0.0389 (inactive) |
| GCUGACUAAGGCUUGUAAUTT against Hrnr | -0.194 (inactive) |
| GGAAGAACACAAGUGUUUUTT against Trem3 | -0.626 (inactive) |
| CGUACUGGUACGGAAGCGUTT against Adck1 | 0.279 (inactive) |
| CCUCUGCUACUCUUAUUGUTT against Ttn | -0.523 (inactive) |
| GGCCUAAUCGAAAUGUGGCTT against Trim12a | 0.515 (inactive) |
| GGAAGACUGGUACACAUAATT against Tmem43 | -2.32 (active) |
| UGUGACUAUUGUUACUGUGTT against Olfr1512 | -1.06 (inactive) |
| GCGAAGUCAUCAAAUUUUCTT against Abcb11 | 0.622 (inactive) |
| GGAGACACUCGUCCUUUAUTT against Cyp20a1 | -1.27 (inactive) |

| Sequence | z-score |
| --- | --- |
| CCUUAUAACUCUUACGUUUTT against Naa50 | -0.169 (inactive) |
| GCAUAGGGUCAUUUCAAGCTT against Kif23 | 0.0957 (inactive) |
| GGAAACAUUAGAAUCUUGUTT against Lin52 | -2.23 (active) |
| GGAGCUCGCCAAAAGGAAGTT against Cep19 | 1.97 (inactive) |
| CGGUACAAGCUAGACCUCATT against Mettl26 | 0.493 (inactive) |
| GGGAACCAGCCAGUUCAAGTT against Ap1g2 | 1.39 (inactive) |
| GGUGCAAGUUUUGGUGGGATT against Etfbkmt | 0.35 (inactive) |
| GGGAUUCAGACAUGUGCUGTT against 4930503E14Rik | -0.658 (inactive) |
| GGUUACCACACUAUGUUACTT against Tbc1d2b | 0.454 (inactive) |
| GGAUAGCAGCUGAGUUUUATT against Asb5 | 2.57 (active) |
| CGGAGCAUUGGGACAAUUUTT against Olfr690 | 1.1 (inactive) |
| GGGAAAAGGUCAGUGAAGUTT against Fam219b | -0.305 (inactive) |
| CCUCAAUUUCGAAGACCCUTT against Asb6 | 1.84 (inactive) |
| CCUGGUAUAUUACCGCUUCTT against P3h4 | 0.519 (inactive) |
| GGGCGAAAACCAUUCAAAUTT against Zfp112 | 3.38 (active) |
| GGACAAGUCCUUUGCUGUGTT against Zmynd8 | -1.35 (inactive) |
| CGUACCACACGAUGAAUAGTT against Pou4f1 | -0.525 (inactive) |
| CCAAUAACUCUAAAUAGGCTT against Trhr | 0.308 (inactive) |
| GGAACUCCAGCUUUUGGUCTT against Sox13 | 2.51 (active) |
| GGAUUUAGCCAUGGAUUUCTT against Zfp473 | -1.17 (inactive) |
| GGAAGUUCGAUGUUCCUAGTT against Cep85 | 0.779 (inactive) |
| GCAGACUCCCAUGUGGAUUTT against 1700067K01Rik | 1.96 (inactive) |
| GGAAAAGCUCAAUGUCCUCTT against Tex13b | -0.141 (inactive) |

| Sequence | z-score |
| --- | --- |
| CGCUGUUUGUUCAAGAGGATT against Thbs1 | 1.05 (inactive) |
| GGAUUAAAGAAAGACAUUGTT against Yme1l1 | -2.04 (active) |
| GCCAUAACCUACAUUGUCATT against Loxhd1 | -2.86 (active) |
| GGAGUUCGCACAGAAAUUCTT against Dhdh | -0.619 (inactive) |
| GGAGAACAUAAAAAUGGUGTT against Stk39 | -0.0786 (inactive) |
| GGUGCUGCUUUAUUCCUGGTT against Dhcr7 | -0.632 (inactive) |
| GCUGUACGAGCAUACUGUGTT against Tnxb | -1.46 (inactive) |
| GGUUUACUGGCCAAGAUGGTT against 4930579K19Rik | -0.327 (inactive) |
| GGUGACCACUUCAUGUCACTT against Tmem138 | -1.28 (inactive) |
| CGUAGUCGAUUCAGGAGAGTT against Gm10439 | -0.356 (inactive) |
| GGAGUGAAGAUCUGAUUGCTT against Aaas | -1.63 (inactive) |
| GGUAAUUUGUAAGGAACCCTT against Rpusd2 | -0.881 (inactive) |
| GGCUGUGCAAGAUGUUCUATT against Gpr27 | 3.29 (active) |
| GGAAUUCAUUGCUAUUAUGTT against Cetn3 | 2.12 (active) |
| GGCAAAUCAAGCAGAAAAUTT against Ncor1 | 0.739 (inactive) |
| GCAUUGGAACCAUGUGCUGTT against Prss46 | -1.59 (inactive) |
| GUACAAGCCACUGGAUCUGTT against Smad6 | 5.56 (active) |
| GGUAUGCUAACAGAACACGTT against Nr1h4 | 3.15 (active) |
| GGGAUUUAAAGCCAACUUGTT against Sfpq | 0.62 (inactive) |
| CCCAGAAUUGAACUAAAAATT against Mrpl32 | -0.488 (inactive) |
| GGUUUAAGAAAAAAGGAGCTT against Rab43 | -0.182 (inactive) |
| GGCCCUCUCCAAGUCUAUATT against Pex7 | 0.7 (inactive) |
| GGUCUUCAGACCAGAAACATT against Hsd3b2 | -3.19 (active) |
